rCAG RNA binder: binders of r(CAG) RNA repeats, primary screen, biochemical, fluorescence | r(CAG) RNA repeat, TO-PRO-1 dye displacement fluorescence | inhibition, % at 3 µM | hit rate 1.3% among 370,000;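 active = inhibition above the plate cutoff, the mean of all test compounds on that plate plus 3 SD, cut at about 35% in these data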;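 note: higher means more dye released from RNA so lower well fluorescence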
TLR4 MyD88 comp: inhibitors of TLR4-MyD88 association in cells, primary screen, cell-based, HeLa CL3-4, BLA complementation, FRET ratio | inhibition, % at 8.4 µM | hit rate 0.18% among 200,000 | HeLa CL3-4 TLR4/MyD88 BLA complementation | AID 861, 2007; in the data active = inhibition above about 25%
NOD2 RIPK2 PPI: NOD2-RIPK2 binding disruptors in cells, primary screen, fluorescence, CHO cells, BLA complementation; Receptor-interacting serine/threonine-protein kinase 2 (Homo sapiens), O43353; CCF4 ratio; inhibition, % at 4.98 µM; hit rate 0.38% among 360,000; AID 624267, 2012; in the data active = inhibition above about 21%
PRMT1 inh: PRMT1 methyltransferase inhibitors, primary screen, biochemical, fluorescence polarization; Protein arginine N-methyltransferase 1 (Homo sapiens), Q99873; recombinant PRMT1, activity-based probe fluorescence polarization; inhibition, % at 2.79 µM; hit rate 1.3% among 370,000;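 active = inhibition above about 21% made by adding two undisclosed values, limit read from the data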
ABHD5-PLIN5 inh: ABHD5-PLIN5 interaction inhibitors, primary screen, cell lysate, split luciferase complementation, luminescence; Perilipin-5 (Homo sapiens) + 1-acylglycerol-3-phosphate O-acyltransferase ABHD5 (Homo …; Split G. princeps luciferase complementation, 4 h; inhibition, % at 4 µM; hit rate 0.78% among 360,000; AID 602281, 2012;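 active = inhibition above the mean inhibition across every tested compound plus 3 SD, cut at about 22% in these data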
TLR9-MyD88 block: inhibitors of TLR9-MyD88 association in cells, primary screen, cell-based, CHO, BLA complementation, fluorescence | CCF4 FRET ratio | Toll-like receptor 9 (Homo sapiens) + Myeloid differentiation primary response protein … | AID 504734, 2011 | hit rate 0.21% among 340,000 | inhibition, % at 4.98 µM;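 active = inhibition above the mean over all tested compounds plus 3 SD, cut at about 21% in these data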
PRMT1 inh conf: PRMT1 methyltransferase inhibitors, confirmation, biochemical, fluorescence polarization, triplicate; shares compounds with PRMT1 inh; recombinant His-PRMT1, activity-based probe fluorescence polarization; inhibition, % at 2.79 µM; hit rate 42% among 3,300; AID 687036, 2013;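 active = mean inhibition across replicates above the hit cutoff derived for the earlier primary screen, cut at about 22% in these data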
Of the large screens only hits and unclear results are named; the others gave an inactive call (follow-up assays come after a bar, where shown). Shown are actives, neighbours in structure and some others; about 3.3% of the full set was active somewhere.

CCC1OC2(C)OC(=N)C1(C#N)C(C#N)(C#N)C2c1ccccc1 (stereo not given)	none
COCCNC(=O)C1CCCN(C(=O)c2oc3ccccc3c2C)CC1 (stereo not given)	PRMT1 inh 46 (no result: TLR4 MyD88 comp, TLR9-MyD88 block) | PRMT1 inh conf inactive
CC(=O)N(C)/C=C1\Sc2ccccc2C1=O	PRMT1 inh 78 | PRMT1 inh conf inactive
CCCCCCCCN1C(=O)[C@@H](CC(=O)N2CCCCC2)C[C@@]2(C(=O)OC)C1=C[C@H](C1CCCC1)O[C@@H]2C	none (no result: TLR4 MyD88 comp, NOD2 RIPK2 PPI, ABHD5-PLIN5 inh, TLR9-MyD88 block)
COc1ccc(OC)c(NC(=O)CSc2ccc3nnc(-c4ccccn4)n3n2)c1	none (no result: TLR4 MyD88 comp)
c1ccc(COc2cccc(-c3cc4nc(NCCc5ccncc5)ccn4n3)c2)cc1	none (no result: TLR4 MyD88 comp, TLR9-MyD88 block)
O=C(CSc1nncs1)Nc1nnc(-c2ccccc2)o1	none (no result: TLR4 MyD88 comp)
COCCNC(=O)c1ccc(C)c(S(=O)(=O)Nc2ccc(C)cc2)c1	PRMT1 inh 36 | PRMT1 inh conf inactive
Cc1cc2nc3c(=O)[nH]c(=O)[nH]c3nc2c([N+](=O)[O-])c1N	PRMT1 inh 79 | PRMT1 inh conf 112
O=C1C2C3C=CC(C3=C3CCCCC3)C2C(=O)N1Cc1ccccc1 (stereo not given)	PRMT1 inh 36 | PRMT1 inh conf inactive
CCOC(=O)C1CSc2[nH]c(=O)sc2C1c1ccccc1 (stereo not given)	PRMT1 inh 31.2 | PRMT1 inh conf inactive
CC(=O)C1=C(O)C(=O)N(CCc2c[nH]c3ccccc23)C1c1ccco1 (stereo not given)	PRMT1 inh 28 | PRMT1 inh conf inactive
O=C(OCC(=O)C12CC3CC(CC(C3)C1)C2)c1ccc(O)cc1	PRMT1 inh 56 (no result: TLR4 MyD88 comp) | PRMT1 inh conf inactive
S=c1[nH]nc(-c2n[nH]c3c2CCC3)n1N=Cc1ccc(Br)s1	none (no result: TLR4 MyD88 comp, NOD2 RIPK2 PPI, ABHD5-PLIN5 inh, TLR9-MyD88 block)
CCn1c(N)c(C(N)=O)sc1=S	PRMT1 inh 27 | PRMT1 inh conf inactive
C=CCN1CCc2nc(N)sc2CC1	PRMT1 inh 61 | PRMT1 inh conf inactive
COc1ccc2cc3c(N)c(C(=O)N4CCCC4)sc3nc2c1	PRMT1 inh 41 (no result: NOD2 RIPK2 PPI, ABHD5-PLIN5 inh, TLR9-MyD88 block) | PRMT1 inh conf inactive
CC(C)C[C@@H]1COc2cc(Br)ccc2S(=O)(=O)N1Cc1cn(Cc2ccc(Cl)cc2)nn1	none (no result: TLR4 MyD88 comp, NOD2 RIPK2 PPI, ABHD5-PLIN5 inh, TLR9-MyD88 block)
O=C(CSc1ccc(-c2ccccn2)nn1)Nc1ccc(F)c(F)c1	none (no result: TLR4 MyD88 comp)
COC(=O)Cc1nnn2c1CC(OC)c1ccccc1-2 (stereo not given)	none (no result: TLR4 MyD88 comp, NOD2 RIPK2 PPI, ABHD5-PLIN5 inh, TLR9-MyD88 block)
CC(C)(C)OC(=O)NCc1cc2c(cc1/C=C/S(=O)(=O)NCc1ccc(F)cc1)OCO2	none (no result: TLR4 MyD88 comp, NOD2 RIPK2 PPI, ABHD5-PLIN5 inh, TLR9-MyD88 block)
Cc1c(N)cc(N)cc1C(=O)O	PRMT1 inh 32 (no result: TLR4 MyD88 comp) | PRMT1 inh conf inactive
S=C(Nc1ccc(Br)cc1)OCCN1CCCC12CCC(c1ccccc1)CC2 (stereo not given)	PRMT1 inh 52 (no result: rCAG RNA binder, TLR4 MyD88 comp, NOD2 RIPK2 PPI, ABHD5-PLIN5 inh, TLR9-MyD88 block) | PRMT1 inh conf 56
CC1CC(C)CN(C(C(=O)NC2CCCCC2)c2cc3ccccc3o2)C1 (stereo not given)	none (no result: TLR4 MyD88 comp, TLR9-MyD88 block)
CCOC(=O)[C@@]12CCC3=C1N(CCC3)C(=O)[C@H](CC(=O)N1CCOCC1)C2	none (no result: TLR4 MyD88 comp, NOD2 RIPK2 PPI, ABHD5-PLIN5 inh, TLR9-MyD88 block)
Cc1c2cc(O)c(=O)cc-2oc2cc(O)c(O)cc12	PRMT1 inh 67 | PRMT1 inh conf 137
O=S(=O)(Nc1cc(S(=O)(=O)N2CCCC2)ccc1O)c1ccc(Cl)s1	none (no result: TLR4 MyD88 comp)
CC(Oc1ccc2c(-c3ccccc3)cc(=O)oc2c1)C(=O)NCCCn1ccnc1 (stereo not given)	none (no result: TLR4 MyD88 comp)
Cc1ccc(C=Nn2c(-c3n[nH]c4c3CCC4)n[nH]c2=S)s1	PRMT1 inh 29 (no result: TLR4 MyD88 comp, NOD2 RIPK2 PPI, ABHD5-PLIN5 inh, TLR9-MyD88 block) | PRMT1 inh conf inactive
O=[N+]([O-])c1ccc(/C=C/C2=NN(c3ccccc3)C(c3ccco3)C2)cc1 (stereo not given)	none
O=C(Cc1ccccc1)Nc1nc(=O)c2ccccc2s1	PRMT1 inh 48 | PRMT1 inh conf inactive
O=C(NCc1ccco1)c1cc2cc(Br)ccc2o1	PRMT1 inh 31 (no result: TLR4 MyD88 comp) | PRMT1 inh conf 25
CC[C@@H]1C=C(C(=O)O)[C@H](c2ccc3c(c2)OCO3)N1S(=O)(=O)c1ccc(C)cc1	none (no result: TLR4 MyD88 comp)
Cc1ccc(CN(C)C(=O)c2cc(COc3cccc(C(F)(F)F)c3)on2)o1	PRMT1 inh 36.5 (no result: TLR4 MyD88 comp) | PRMT1 inh conf 34.1
CN1CCc2c(sc3c2C(=O)NC(c2ccco2)N3)C1 (stereo not given)	PRMT1 inh 27 | PRMT1 inh conf inactive
CCN(CC(=O)Nc1ccc(NC(C)=O)cc1)C(=O)CSCC(=O)Nc1ccc(C)cc1	none (no result: TLR4 MyD88 comp)
CC12CCC(C(=O)Nc3ccncc3)(CC1O)C2(C)C (stereo not given)	none (no result: TLR4 MyD88 comp)
COC(=O)C(C)Sc1n[nH]c(=S)s1 (stereo not given)	PRMT1 inh 34.9 | PRMT1 inh conf inactive
CCCC(c1nnnn1CCOC)N(Cc1cc2cc(C)c(C)cc2[nH]c1=O)CC1CCCO1 (stereo not given)	PRMT1 inh 26 | PRMT1 inh conf inactive
C=CCN1C(=O)/C(=c2\sc3nc(=O)c(Cc4ccccc4Cl)nn3c2=O)c2ccccc21	PRMT1 inh 27 (no result: TLR4 MyD88 comp) | PRMT1 inh conf inactive
CCn1c2ccccc2c2cc(NC(=O)COC(=O)c3cc(F)ccc3C)ccc21	none (no result: TLR4 MyD88 comp, NOD2 RIPK2 PPI, ABHD5-PLIN5 inh, TLR9-MyD88 block)
Cc1ccc(CNC(=O)OC(C)(C)C)c(/C=C/S(=O)(=O)NCCc2ccccc2)c1	PRMT1 inh 29 (no result: TLR4 MyD88 comp, NOD2 RIPK2 PPI, ABHD5-PLIN5 inh, TLR9-MyD88 block) | PRMT1 inh conf inactive
Cc1noc(C)c1S(=O)(=O)N(C)C[C@H]1Oc2c(cccc2N(C)C)C(=O)N([C@H](C)CO)C[C@@H]1C	none (no result: TLR4 MyD88 comp)
CC(=O)Nc1ccc(S(=O)(=O)Nc2cccc3cccnc23)cc1	none (no result: TLR4 MyD88 comp)
COc1ccc(CC(=O)Nc2nnc(C)s2)cc1	none
COc1ccc(NC(=O)c2ccc(NC(=O)CN3CCN(c4ccc(O)cc4)CC3)cc2)cc1	PRMT1 inh 34 (no result: TLR4 MyD88 comp) | PRMT1 inh conf inactive
O=C1CCNc2ccc(-c3ccccc3)cc21	PRMT1 inh 75 | PRMT1 inh conf 79
CCN=C1SC(CC(=O)NCc2ccccc2)C(=O)N1CC (stereo not given)	PRMT1 inh 78 | PRMT1 inh conf inactive
CCOc1cc(C)c(S(=O)(=O)Nc2ccc3cn[nH]c3c2)cc1C	none (no result: rCAG RNA binder, PRMT1 inh)
Clc1ccc(OCc2nn3c(C4CCCCC4)nnc3s2)cc1	PRMT1 inh 27 | PRMT1 inh conf inactive
Cc1cccc(/C=C2\Oc3cc(OS(C)(=O)=O)ccc3C2=O)c1	none
Cc1ccccc1Nc1n[nH]c(=S)s1	PRMT1 inh 36 (no result: TLR4 MyD88 comp) | PRMT1 inh conf inactive

Source: PubChem
